# Only some compounds are listed: those with a hit (about 17% of all), similar ones and a draw of the others.
# TDP1 cell CPT – growth inhibition of DT40 Tdp1-/-;hTDP1 cells with camptothecin (screen for TDP1 inhibitors) | chicken DT40 Tdp1-/-;hTDP1 cells + 20 nM CPT, ATP luminescence, 48 h | Potency, µM (top dose mostly 46.2 µM), for inactives: at the highest dose activity change, negative = growth inhibition, actives largely listed as inhibitors | 420,000 compounds, 12% hits | AID 686979; note: % is set by controls: 0 for no effect and ±100 for the full control effect; nearly all actives have a fitted effect of over 55% in size
#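 Cell growth measured by CellTiter-Glo luminescence after a minimum 48 h, 37 C compound exposure with 20 nM CPT in Tdp1-knockout DT40 cells stably expressing hTDP1, seeded 400/well; qHTS titration format.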
# TDP1 cell noCPT – qHTS for Inhibitors of human tyrosyl-DNA phosphodiesterase 1 (TDP1): qHTS in cells in absence of CPT; 420,000 compounds, 15% hits; AID 686978, 2013; Potency, µM (highest dose often 46.2 µM), for inactives: at the highest dose activity change, negative = growth inhibition, most hits filed as inhibitors; DT40 Tdp1-/- hTDP1 cells, no CPT, ATP luminescence, 48 h; note: % is set by controls: 0 for no effect and ±100 for the full control effect; nearly all actives have a fitted effect of over 55% in size
#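 DT40 Tdp1-/-;hTDP1 cells, no CPT (DMSO vehicle only), 400 cells/well; compounds pin-transferred; ≥48 hr, 37 °C; CellTiter-Glo 30 min RT dark, luminescence read.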
# TDP1 block – TDP1 (human) enzyme inhibition; Q9NUW8; recombinant TDP1, AlphaScreen DNA substrate cleavage; Potency, µM (top dose mostly 130 µM), for inactives: at the top dose activity change, negative = inhibition, most hits filed as inhibitors; 350,000 compounds, 0.28% hits; note: % is set by controls: 0 for no effect and ±100 for the full control effect; nearly all actives have a fitted effect of over 40% in size
# Target sequence (Q9NUW8 whole entry, looked up): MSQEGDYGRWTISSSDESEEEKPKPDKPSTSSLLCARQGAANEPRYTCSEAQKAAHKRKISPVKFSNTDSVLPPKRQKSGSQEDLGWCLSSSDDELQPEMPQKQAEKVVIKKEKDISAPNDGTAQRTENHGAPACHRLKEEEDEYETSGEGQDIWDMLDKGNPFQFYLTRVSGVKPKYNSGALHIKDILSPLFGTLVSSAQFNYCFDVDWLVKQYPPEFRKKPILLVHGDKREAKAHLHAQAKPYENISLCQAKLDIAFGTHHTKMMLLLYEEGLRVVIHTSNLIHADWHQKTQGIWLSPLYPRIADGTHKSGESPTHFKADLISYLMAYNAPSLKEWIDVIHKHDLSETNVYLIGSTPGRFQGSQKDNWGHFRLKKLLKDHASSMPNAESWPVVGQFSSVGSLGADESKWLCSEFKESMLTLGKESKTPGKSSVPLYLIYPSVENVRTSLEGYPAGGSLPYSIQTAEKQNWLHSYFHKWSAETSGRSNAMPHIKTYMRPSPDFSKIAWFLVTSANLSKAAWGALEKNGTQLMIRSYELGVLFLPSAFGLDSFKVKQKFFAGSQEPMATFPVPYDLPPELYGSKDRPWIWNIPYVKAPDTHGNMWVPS
#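 Here, a 5' biotin and 3' phosphotyrosine-FITC DNA oligonucleotide reports Tdp1 activity: intact substrate bridges AlphaScreen beads, while cleavage leaves a 3' phosphate and drops signal. All incubations at room temperature.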
# ClpP mod – qHTS Assay for Activators of ClpP. ATP-dependent Clp protease proteolytic subunit (Bacillus subtilis (strain 168)), P80244. purified B. subtilis ClpP, FRET peptide cleavage, 20 min. Potency, µM (top dose mostly 57.5 µM), for the others: at the highest dose activity change, negative = active. 340,000 compounds, 1.9% hits. AID 651965, 2013; active = well fitted falling curve with a large enough effect; inconclusive = small, poorly fitted or top-dose-only effect; inactive = no such curve, though single readings can be large or run the other way; note: the source files actives as falling curves though it sought activators and does not explain the sign; nearly all actives have a fitted effect of over 65% in size
#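 ClpP 10 microg/mL final, pH 8 Tris/KCl buffer with BSA, glycerol, Tween-20; compound pinned in; FRET-FV substrate; RT 20 min; Ex320/Em430; ΔFRET vs ADEP 5.8 microM, DMSO, no enzyme.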
# * hit, by the source's call; ? = inconclusive; / = no result shown; ! = not active in a repeat; [ ] = remark or other dose. Unless noted, calls come from the whole dose curve; as a rule, active = well fitted curve in the direction sought with a large enough effect; inconclusive = small, poorly fitted or top-dose-only effect, or another doubt; inactive = no such curve, though single readings can be large; an effect the other way counts as inactive or inconclusive. Potency is the fitted concentration of half-maximal effect.
SMILES,TDP1 cell CPT,TDP1 cell noCPT,TDP1 block,ClpP mod
COc1cc(CN2CCN(c3cccc(C)c3C)CC2)cc(Br)c1O,13µM*,21µM*,3%,0%
CC1(C(=O)Nc2ccc3[nH]ncc3c2)CCN1C(=O)Cc1ccc(-c2ccccc2)cc1 (configuration not stated),16µM*,13µM*,/,-4%
CC1CC(C)CN(C(=O)CCCn2c(=O)c3cccn3c3cccnc32)C1 (configuration not stated),-20%,1%,4%,-21%
Cc1ccc(S(=O)(=O)N(CCCc2c(C)nc[nH]c2=O)c2ccccc2)cc1,?,-27%,/,-2%
O=C(Nc1ccc(S(=O)(=O)N2CCOCC2)cc1)c1ccc(S(=O)(=O)N2CCOCC2)cc1,-5%,-4%,/,/
CCOC(=O)c1ccc(CN(Cc2ccc(Br)cc2)S(=O)(=O)c2cccc(C(F)(F)F)c2)cc1,?,?,5%,-3%
O=CNc1cc(-c2cccc(O)c2)cn2c(-c3ccc(F)cc3)cnc12,18µM*,21µM*,/,5%
CCCN1C(=O)C(O)(CC(=O)c2cccc(OC)c2)c2ccccc21 (configuration not stated),4.1µM*,3.3µM*,9%,0%
CCCCN(CC)CCCNC(=O)C1CCN(c2ncnc3c2sc2cccc(F)c23)CC1,18µM*,29µM*,5%,-4%
Cc1ccc([C@@H]2CC=C(C(=O)O)CN2S(=O)(=O)c2ccc(C)cc2)cc1,-2%,0%,1%,0%
O=C(CCn1c(=O)c2ccccc2n(Cc2cccc([N+](=O)[O-])c2)c1=O)N1CCc2ccccc2C1,?,?,3%,25µM*
CC(NC(=O)Nc1ccc([N+](=O)[O-])cc1)C(c1ccccc1)N1CCOCC1 (configuration not stated),-27%,?,5%,/
COc1cc(-c2nc3ccccc3s2)ccc1O,-11%,-10%,0%,8.9µM*
Cc1cc(Cl)c2oc(C(=O)N(C)Cc3cc(C)[nH]n3)c(C)c2c1,-14%,-7%,8%,-12%
O=C(NC(Nc1nc2ccc([N+](=O)[O-])cc2s1)(C(F)(F)F)C(F)(F)F)c1cccnc1,3.7µM*,2.3µM*,1%,-3%
CCN(CC)c1ccc(/C=N/NC(=O)c2cccc(S(=O)(=O)N3CCOCC3)c2)c(O)c1,4.1µM*,5.8µM*,2%,/
CN(CC(=O)NC(c1ccccc1)c1ccccc1)Cc1nc2ccccc2c(=O)[nH]1,?,?,8%,0%
Cc1noc(-c2ccc(NC(C)c3ccccc3)c([N+](=O)[O-])c2)n1 (configuration not stated),16µM*,23µM*,6%,0%
CNc1oc(-c2ccco2)nc1C#N,7%,-5%,2%,?
O=C(NNc1ccnc2cc(Cl)ccc12)C1CCCCC1,0.92µM*,0.65µM*,8%,0%
CN(C(=O)c1cc(COc2ccc(F)cc2Cl)on1)C1CCCc2ccccc21 (configuration not stated),?,?,-6%,-1%
C/C(=N\N1CCN(c2ccccc2)CC1)c1ccc(O)cc1,-25%,-25%,/,0%
COc1ccc(S(=O)(=O)N(C)CC(=O)Nc2ccc(C)cc2)cc1OC,23µM*,?,-8%,0%
Cc1ccc(Oc2nc(-c3cccnc3)nc3ccccc23)c([N+](=O)[O-])n1,?,?,1%,-1%
CCOC(=O)Cc1ccc(NC(=O)c2ccc(C(C)(C)C)cc2)cc1,18µM*,15µM*,2%,-1%
SMILES,TDP1 cell CPT,TDP1 cell noCPT,TDP1 block,ClpP mod
NC(=O)c1ccccc1NC(=O)c1ccccc1Cl,0%,?,/,0%
CCNC(=O)C(=O)Nc1ccc(OC)c(Cl)c1,-14%,?,4%,/
Cc1ccc(C(=O)c2c3ccc(C(F)(F)F)cc3[n+]([O-])n2CCCN)cc1,23µM*,23µM*,-1%,-4%
Cc1cc(OCC(=O)Nc2ccc(CN3CCOCC3)cc2)c2c(C)cc(=O)oc2c1,18µM*,12µM*,1%,4%
O=C(CCCCCn1c(=O)c2sccc2n(CC(=O)Nc2cccc(Cl)c2)c1=O)NCc1ccc2c(c1)OCO2,?,15µM*,0%,?
COc1ccc(C(=O)Nc2cc(-c3nc4ccccc4s3)ccc2OC)cc1,3.3µM*,5.2µM*,-6%,-5%
O=C1CC(NS(=O)(=O)c2ccc([N+](=O)[O-])cc2)CN1c1cccc(F)c1 (configuration not stated),-12%,?,0%,22%
CCc1ccc(NC(=O)NCc2ccc3c(c2)OCO3)cc1,-2%,4%,2%[56.1 µM],0%
COc1cccc(C(=O)N[C@@H](C)C(=O)N2CCC3(CC2)NCCc2[nH]cnc23)c1,-6%,-12%,1%,-3%
O=C(c1ccc(C(F)(F)F)cc1)N1CCC(=O)N(C(COCc2ccccc2)Cc2ccccc2)CC1 (configuration not stated),21µM*,21µM*,-1%,2%
O=C(COc1ccc(Cl)cc1)OCCNC12CC3CC(CC(C3)C1)C2,12%,-12%,6%,/
O=C(Nc1cc(-c2nc3cc(Cl)ccc3o2)ccc1Cl)c1cccs1,/,/,3%,6%
CCN1CCN(c2cc(C)c3cc(NC(=O)c4cc(OC)cc(OC)c4)ccc3n2)CC1,?,16µM*,4%,-10%
CCN1c2ccccc2-c2nc3ccccc3n2C1c1ccco1 (configuration not stated),21µM*,16µM*,0%,20%
CCc1ccc(NS(=O)(=O)c2ccc3[nH]cc(C(=O)N4CCCCCC4)c(=O)c3c2)cc1,12%,-13%,/,-24%
Cc1[nH]c2ccccc2c1C(c1ccncc1)N1CCCCC1 (configuration not stated),13µM*,16µM*,-2%,/
CCOC(=O)c1c(NC(=O)c2cc3ccccc3c(=O)o2)sc2c1CCCC2,8%,-1%,2%,-1%
COc1cc(C(=O)NC2CC2)cc(OC)c1OC,-11%,-5%,/,-4%
COc1ccc2[nH]c(=O)c(CN(C(=O)NC3CCCCC3)C3CCCCC3)cc2c1,21µM*,21µM*,5%,?
OC(c1cccc(Cl)c1)c1nc(-c2cnc3ccccc3c2)cs1 (configuration not stated),26µM*,13µM*,/,-17%
CN1C(CC(=O)Nc2ccc(Cl)cc2Cl)c2ccccc2CC1(C)C (configuration not stated),10µM*,16µM*,-4%,/
COc1ccc(-c2nnc(SCC(=O)N(C)C3CCS(=O)(=O)C3)n2CC(C)C)cc1 (configuration not stated),-17%,-4%,/,-2%
CCn1c(SCC(=O)c2cc(C)ccc2C)nc2cc(S(=O)(=O)N3CCOCC3)ccc21,?,18µM*,-3%,-1%
Cc1ccc2nc(-c3ccc(Cl)c(NC(=O)c4ccc5c(c4)OCCO5)c3)oc2c1,/,/,2%,?
CCOc1cc(C2NC(=O)c3c(sc4c3CCN(C)C4)N2)ccc1OC(=O)c1ccc(Br)cc1 (configuration not stated),4%,3%,0%[12.3 µM],4%

# High-throughput results: PubChem BioAssay, National Center for Advancing Translational Sciences (NCATS)
